The results in this text go back to the supplement of paper PMC13380429.

Values without a mark were called inactive.

In the assay the test system is Vero E6 infected with SARS-CoV-2. Put plainly: SARS-CoV-2 infection rate relative to infected DMSO; higher = more infection, active = 60 or less. To be noted: 24 h.
In the case of `COc1ccc(COc2cc3oc(=O)c4cc(C(C)O)ccc4c3cc2OC)cc1` (configuration not stated) [palomid-529] (10 µM), the SARS-CoV-2 infection rate is 113%.

Take `O=C(Oc1cc(S(=O)(=O)c2ccccc2)ccc1[N+](=O)[O-])c1ccc(Cl)cc1` (10 µM): the SARS-CoV-2 infection rate was 104%.

Take `CN1CCN(c2cccc3[nH]c(=O)oc23)CC1` [pardoprunox] (10 µM): the SARS-CoV-2 infection rate was 103%.

Regarding `C=CC[C@]1(O)CC[C@H]2[C@@H]3CCC4=CC(=O)CCC4=C3C=C[C@@]21C` [altrenogest] (10 µM), the SARS-CoV-2 infection rate was 105%.

Regarding `CNC(=N)NCCC[C@H](N)C(=O)O` [targinine] (10 µM), the SARS-CoV-2 infection rate was 106%.

Regarding `NCCC[C@H](N)C(=O)O` [ornithine] (10 µM), the SARS-CoV-2 infection rate was 96.5%.

In the case of `CN(C)[C@@H]1C(O)=C(C(N)=O)C(=O)[C@@]2(O)C(O)=C3C(=O)c4c(O)cccc4[C@@](C)(O)[C@H]3C[C@@H]12` [tetracycline] (10 µM), the SARS-CoV-2 infection rate was 100%.

Take `Nc1c2ccccc2nc2ccccc12` [9-aminoacridine] (0.833333 µM): the SARS-CoV-2 infection rate was 106%.

As to `Cc1ccc(C)c([C@H](O)CNC(C)C)c1` [benzenemethanol,-2,5-dimethyl-[[(1-methylethyl)amino]methyl]] (10 µM), the SARS-CoV-2 infection rate was 106%.

As for `C#C[C@]1(O)CC[C@H]2[C@@H]3CCC4=CC(=O)CC[C@@H]4[C@H]3C(=C)C[C@@]21CC` [etonogestrel] (10 µM), the SARS-CoV-2 infection rate was 90.5%.

Consider `COc1ccc(C2CNC(=O)C2)cc1OC1CCCC1` (configuration not stated) [rolipram] (10 µM), for which the SARS-CoV-2 infection rate was 100%.

For `Cc1ncc(CO)c(/C=N/NC(=O)c2ccncc2)c1O` [pyridoxal-isonicotinoyl-hydrazone] (10 µM), the SARS-CoV-2 infection rate is 100%.

`CCCN1CCCC[C@H]1C(=O)Nc1c(C)cccc1C` [ropivacaine] (10 µM): the SARS-CoV-2 infection rate is 104%.

With `C[C@H]1O[C@@H](n2cc(F)c(=O)[nH]c2=O)[C@H](O)[C@@H]1O` [doxifluridine] (10 µM), the SARS-CoV-2 infection rate is 108%.

As for `Cn1c(COc2ccc(CC3SC(=O)NC3=O)cc2)nc2ccccc2c1=O` (configuration not stated) [balaglitazone] (10 µM), the SARS-CoV-2 infection rate was 111%.

As to `O=C(c1ccc(Cl)cc1)N(Cc1ccccc1)C1CCCCC1` (10 µM), the SARS-CoV-2 infection rate is 103%.

Turning to `N#CCNC(=O)c1ccc(-c2ccnc(Nc3ccc(N4CCOCC4)cc3)n2)cc1` (0.833333 µM), the SARS-CoV-2 infection rate is 103%.

As for `CCN1CCN(c2cc3c(cc2F)c(=O)c(C(=O)O)cn3C2CC2)CC1` [enrofloxacin] (10 µM), the SARS-CoV-2 infection rate is 112%.

As to `CCn1c(N)c(C(=O)NC)c(=O)c2ccc(C#C[C@@](C)(O)COC)nc21` (10 µM), the SARS-CoV-2 infection rate was 92%.

With `COc1cccc(Nc2c(C(N)=O)cnc3c(C)cc(S(=O)(=O)c4cccc(C(=O)N(C)C)c4)cc23)c1` (10 µM), the SARS-CoV-2 infection rate was 91%.

On to `CC(=O)O[C@]1(C(C)=O)CC[C@H]2[C@@H]3CCC4=CC(=O)CC[C@]4(C)[C@H]3CC[C@@]21C` [hydroxyprogesterone-acetate] (10 µM), for which the SARS-CoV-2 infection rate is 104%.

Regarding `NC(=O)c1cccnc1` [nicotinamide] (10 µM), the SARS-CoV-2 infection rate was 108%.

On to `Cn1ccc2cc(NC(=O)Nc3cccnc3)ccc21` (10 µM), for which the SARS-CoV-2 infection rate was 117%.

As for `Nc1nc(N)nc(NC2CC2)n1` [cyromazine] (10 µM), the SARS-CoV-2 infection rate was 86.5%.

Regarding `O=C(O)c1cn(C2CC2)c2cc(N3CCNCC3)c(F)cc2c1=O` [ciprofloxacin] (10 µM), the SARS-CoV-2 infection rate was 106%.

Turning to `CNc1ncnc2c1ncn2[C@@H]1O[C@H](CO)[C@@H](O)[C@H]1O` [N6-methyladenosine] (10 µM), the SARS-CoV-2 infection rate is 100%.

As to `NC(=O)c1cccc2cn(-c3ccc([C@@H]4CCCNC4)cc3)nc12` [niraparib] (0.833333 µM), the SARS-CoV-2 infection rate was 102%.

Turning to `COc1cc2c(cc1OC)-c1cc3nc4ccccc4nc3n1C(C)(C)C2` (10 µM), the SARS-CoV-2 infection rate was 91%.

Regarding `S=C(NCCc1ccccn1)Nc1ccc(Br)cn1` [trovirdine] (10 µM), the SARS-CoV-2 infection rate is 110%.

Take `BrC1C(Br)C(Br)C(Br)C(Br)C1Br` (configuration not stated) [1,2,3,4,5,6-hexabromocyclohexane] (10 µM): the SARS-CoV-2 infection rate was 85%.

With `O=C(C1CC1)N1CC[C@@H](Cc2n[nH]c(=O)n2-c2ccc(-c3ccc4occc4c3)cc2)C1` (10 µM), the SARS-CoV-2 infection rate is 90.5%.

In the case of `O=C(CN1CCNCC1)NC1CCCCC1` [esaprazole] (10 µM), the SARS-CoV-2 infection rate was 104%.
